From PubChem
JMJD2E inh – qHTS Assay for Inhibitors of Human Jumonji Domain Containing 2E (JMJD2E). JMJD2E catalytic domain, FDH-coupled NADH fluorescence (FDH is formaldehyde dehydrogenase). Potency, µM (highest dose often 57.1 µM), for the others: at the top dose activity change, negative = inhibition, actives largely listed as inhibitors. hit rate 1.6% among 230,000. AID 2147, 2009;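 further: potency means the concentration at half of the fitted maximal effect; 0% = wells with enzyme and -100% = buffer wells without enzyme; nearly all actives have a fitted effect of over 50% in size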
Target sequence (B2RXH2 1-337 limits assumed): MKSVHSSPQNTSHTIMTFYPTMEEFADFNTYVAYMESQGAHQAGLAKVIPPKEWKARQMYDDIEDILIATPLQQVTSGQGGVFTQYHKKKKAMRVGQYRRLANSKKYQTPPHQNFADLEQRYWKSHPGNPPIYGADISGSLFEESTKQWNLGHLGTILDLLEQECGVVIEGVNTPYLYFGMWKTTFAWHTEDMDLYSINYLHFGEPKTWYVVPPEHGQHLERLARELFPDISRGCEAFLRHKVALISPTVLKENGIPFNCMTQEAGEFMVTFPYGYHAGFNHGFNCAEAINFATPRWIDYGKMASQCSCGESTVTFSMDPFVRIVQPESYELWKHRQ
PNC inhibitor – High Content Assay for Compounds that inhibit the Assembly of the Perinucleolar Compartment. PC3M PTB-GFP, PNC prevalence imaging, 16 h; stronger effect = lower value. activity change (PNC), negative = inhibition, % at 10 µM. hit rate 3.1% among 140,000;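 active means readout at or below -70, meaning at least 70% loss of cells showing the perinucleolar compartment, a nuclear body marking cancer cells; inconclusive means readout between -30 and a set limit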;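 further: plate controls were DMSO wells for no effect and camptothecin positive control wells for full effect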
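Compounds are pinned in duplicate onto adhered PC3M cells stably expressing GFP-tagged PTB and incubated 16 h at 37 C. Cells are then fixed, nuclei stained with Hoechst, and PNC-positive cells counted.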
HPGD inh – qHTS Assay for Inhibitors of HPGD (15-Hydroxyprostaglandin Dehydrogenase); 15-hydroxyprostaglandin dehydrogenase [NAD(+)] (Homo sapiens), P15428; purified HPGD, NADH fluorescence kinetic, PGE2 substrate; Potency, µM, for the others: top-dose activity change, negative = inhibition, hits mostly inhibitors; hit rate 4.3% among 150,000; AID 894, 2007; further: potency means the concentration at half of the fitted maximal effect
Target sequence (P15428 whole entry, looked up): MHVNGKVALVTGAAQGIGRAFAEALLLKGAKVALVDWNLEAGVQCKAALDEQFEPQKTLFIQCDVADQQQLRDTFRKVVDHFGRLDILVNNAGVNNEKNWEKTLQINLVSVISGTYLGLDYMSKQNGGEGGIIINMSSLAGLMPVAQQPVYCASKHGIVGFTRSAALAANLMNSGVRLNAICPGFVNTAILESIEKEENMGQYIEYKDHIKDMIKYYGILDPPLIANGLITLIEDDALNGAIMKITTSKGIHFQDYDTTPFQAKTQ
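NADH formation kinetics: reaction with 30 uM PGE2 and 1 mM NAD+ (final), 20 nM enzyme, Tris-HCl pH 8 with Tween 20, after 15 min compound preincubation at room temperature. Fluorescence change, last versus first of five reads.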
ALDH1A1 inh – qHTS Assay for Inhibitors of Aldehyde Dehydrogenase 1 (ALDH1A1). Potency, µM (titrated, usually from 75.3 µM), inactives show top-dose activity, negative = inhibition, hits mostly inhibitors. Aldehyde dehydrogenase 1A1 (Homo sapiens), P00352. AID 1030, 2008. Purified ALDH1A1, NADH fluorescence, propionaldehyde substrate. hit rate 7.3% among 220,000;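 further: potency means the concentration at half of the fitted maximal effect; plate controls were no enzyme wells and a reference inhibitor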
* = called active by the depositor; ? = inconclusive; . = not tested or not shown; ! = not active in a repeat; [ ] = dose if it differs, or a comment. In the library only some 11% were active in any assay of this set; here they are far more common. Unless noted, the call rests on the fitted dose curve; in most records, active means well fitted inhibition curve with a large enough effect (not every such curve was filed as active); inconclusive means small, poorly fitted or top-dose-only effect, or another doubt; inactive means no such curve, though single readings can be large or run the other way. Unless noted, on the % scale 0 is the no-effect control and ±100 the full control effect.

SMILES	JMJD2E inh	PNC inhibitor	HPGD inh	ALDH1A1 inh
CCCCC[C@H](O)/C=C/C=C/C=C/[C@H](O)C/C=C\CCCC(=O)O	-1%	.	-1%	4%
CC1(OC(=O)CCc2ccccc2)C(=O)C=C2C=C(c3ccc(C#N)cc3)N(CCc3c[nH]c4ccccc34)C=C2C1=O (stereo not given)	16µM*!	.	-10%	13%[13.5 µM]
CC(C)(C)NC(=O)NC(=O)COC(=O)c1cccc(S(=O)(=O)N2CCCCC2)c1	19%	18	-9%	-1%
CCCCCCCC/C=C\C/C=C\C/C=C\CCCC(=O)O	9%	.	0%	6%
C=CCN(c1ccccc1)S(=O)(=O)c1cccc(C(=O)Nc2nc3ccccc3[nH]2)c1	28µM*	-26	?	?
CC1=NN(c2ccccc2)C(=O)[C@@H]1N=Nc1ccc(S(N)(=O)=O)cc1	.	.	-8%	13%[13.5 µM]
COc1ccc(C(=O)NNc2ccccc2)cc1OC	0%	-3	?	22µM*
CCc1ccc(NC(=O)CCn2ccnc2C)cc1	9%	6	-11%	6%
Clc1ccc(-c2nnc(NCc3ccccc3)c3ccccc23)cc1	-5%	-25	5.6µM*	22µM*
CN(CC(=O)Nc1ccccc1-c1ccccc1)Cc1ccccc1Cl	-8%	.	.	?
Cn1c(=O)c2[nH]c(CCC(=O)O)nc2n(C)c1=O	.	.	-5%	9%[13.5 µM]
O=C(c1ccco1)N1CCN(C(c2ccccn2)c2nnnn2C2CCCC2)CC1 (stereo not given)	-3%	39	-6%	13µM*
COc1cc(/C=C/C(=O)OCC(=O)Nc2ccc3c(c2)OCCO3)ccc1OCC#N	?	16	?	?
CCCn1ncc(CN2CCN(Cc3ccsc3)C(CCO)C2)c1C (stereo not given)	2%	.	.	2%
S=C1NCN(C2CCCCC2)CN1Cc1ccccc1	5%	-12	3%	3%
O=C(NCCc1nc2ccccc2[nH]1)/C(=C/c1ccc2c(c1)OCO2)NC(=O)c1ccccc1Cl	0%	?	-15%	-6%
CCOc1ccc(Cc2nnc(N)s2)cc1OCC	7%	-86*	-5%	24%
CCc1ccc(NC(=O)C(=O)NCCN2CCN(C(=O)c3ccco3)CC2)cc1	-3%	22	-10%	22µM*
CCCN1CCN(C(=S)Nc2ccc3nc(N4CCN(CC)CC4)cc(C)c3c2)CC1	?	.	.	-4%
CCN(CC)c1ccc(N=Nc2ncn[nH]2)cc1	14µM*	.	.	8%
O=C1CC2(CCCC2)CC(=O)N1CCCCNC[C@H]1COc2ccccc2O1	10%	.	-2%	10µM*
Cc1cc(CN(C)Cc2c(C(=O)N3CCCCCCC3)nc3ccc(Cl)cn23)n[nH]1	-2%	.	.	?
COCCn1c(N)c(N(Cc2ccccc2)C(=O)Cc2c(Cl)cccc2Cl)c(=O)[nH]c1=O	1%	.	.	11%
CCCCCCCCCCCCC/C=C/[C@@H](O)[C@H](CO)NC(C)=O	.	.	.	2%
CC(=O)Nc1ccc(OCCOc2ccc([N+](=O)[O-])cc2)cc1	-15%	.	.	.
SMILES	JMJD2E inh	PNC inhibitor	HPGD inh	ALDH1A1 inh
Cc1c(NC(=O)c2ccc3c(c2)C(=O)N(CC2CCCO2)C3=O)cccc1C(=O)O (stereo not given)	8%	-81*	-5%	?
S=C(NCc1ccccc1)Nc1cccc(Cl)c1	-3%	-28	14µM*	5%
[O-]/[N+](=C\c1ccncc1)c1ccccc1	-3%	-28	-12%	15µM*
O=C1CC(c2ccco2)CC(O)=C1C=NCC1CCNCC1 (stereo not given)	10µM*	?	-13%	-7%
CCN1CCN(c2cc(C)c3cc(NC(=S)N4CCN(c5ccccc5F)CC4)ccc3n2)CC1	?	.	.	13µM*
O=[N+]([O-])c1cc2c(cc1/C=N/NS(=O)(=O)c1ccc(Br)cc1)OCO2	77%	.	.	3.2µM*
CCCn1c2ccccc2c2nnc(SC(CC)C(=O)Nc3sc4c(c3C#N)CCCC4)nc21 (stereo not given)	3%	?	-27%	28µM*
CCOC(=O)N1CCC(N2Cc3cccc(C(=O)NCc4ccccc4OC)c3C2=O)CC1	4%	-100*	-11%	5%
CC(C)NC(=O)COc1ccc(S(=O)(=O)N(C)Cc2ccccc2)cc1	2%	.	.	.
N#C/C(=C/c1ccc(-c2ccc(Br)cc2)o1)C(=O)NC1CCCCC1	-24%	41	-15%	1.1µM*
Cc1ccccc1C(=O)c1c[nH]c(C(N)=O)c1	-1%	-17	-17%	7.9µM*
O=C(NCc1ccccc1)c1nc2c(nnn2Cc2cccc(Cl)c2)c(=O)[nH]1	4%	-28	2.5µM*	15%
O=c1c2c(-c3ccccc3)csc2ncn1/N=C/c1cccc([N+](=O)[O-])c1O	-7%	.	.	1%
COc1cccc2c1C(=O)c1c(O)c3c(c(O)c1C2=O)C[C@@](O)(C(=O)CO)C[C@@H]3OC1C[C@@H](N)[C@H](O)[C@H](C)O1 (stereo not given in full)	.	.	-6%	-12%
Cc1nc(N(C)C)c2sc(=S)n(Cc3ccccc3)c2n1	0%	.	.	6.3µM*
COc1cc(NC(=O)c2ccc3c(SCC(=O)O)c4c(nc3c2)CCCC4)cc(OC)c1OC	?	.	.	10µM*
CCc1ccccc1N(C)C(=O)CCc1nc(-c2ccc(C)cc2)no1	-7%	12	14µM*	-13%
CCOC(=O)C(=Nc1ccc(Cl)cc1)NO	13%	36	-10%	5%
Cc1nn(C)cc1CNCc1c(C(=O)N2CCCCC2)nc2c(C)cccn12	1%	.	.	?
COc1ccc(CN2C(=O)c3cccnc3C2Nc2cc(Cl)ccc2OC)cc1 (stereo not given)	14µM*	16	-5%	?
Cc1ccc(S(=O)(=O)N2CCN(CC(=O)NC3CCCc4ccccc43)CC2)c(C)c1 (stereo not given)	-1%	13	-8%	13µM*
CN(C)S(=O)(=O)c1cccc(NC(=O)COC(=O)/C=C/c2ccc(Br)o2)c1	-25%	.	.	8.9µM*
Oc1ccc(/C=N/N(Cc2ccccc2)c2ccccc2)c(O)c1O	20µM*	.	.	10µM*
O=C(CSc1nnnn1C1CCCCC1)Nc1nc2c(s1)CCCC2	-6%	24	-7%	7.9µM*
Cc1ccc(S(=O)(=O)NNC(=O)c2cc(C)cs2)cc1	5%	.	.	.
SMILES	JMJD2E inh	PNC inhibitor	HPGD inh	ALDH1A1 inh
Cc1ccc(C(C#N)c2ccc3c(C(F)(F)F)cc(C(F)(F)F)nc3n2)cc1 (stereo not given)	3%	-24	-9%	-9%
COc1ccc(NC(=O)/C(Cl)=C(/Cl)S(=O)(=O)Cc2ccc(C)cc2)cn1	-3%	17	-7%	2.5µM*
CC(C)(SCc1ccccc1)[C@H](N)C(=O)O	.	.	2%	1%[13.5 µM]
Cc1onc(-c2c(Cl)cccc2Cl)c1COC(=O)c1ccc(Cl)cc1	-10%	.	.	-2%
CC(=O)Oc1cccc(N2C(=O)C3C4C=CC(C4)C3C2=O)c1 (stereo not given)	-4%	-1	-10%	10%
O=C(Nc1ccccc1-c1nc2ccccc2[nH]1)c1ccc(S(=O)(=O)N2CCCCC2)cc1	26%	25	?	41%
O=C(c1ccco1)N1CCC2(CC1)CN(c1ccc(-c3ccccc3)cc1)C2	.	.	-10%	-8%
